Common to all, as to assay type: functional
Assay [1] has as its system Plasmodium falciparum. The assay can be described thus: GSK_TCMDC: Inhibition of Plasmodium falciparum 3D7 in whole red blood cells, using parasite LDH activity as an index of growth. Test compounds present at 2uM.
Assay [2] concerns Plasmodium falciparum. The assay can be described thus: GSK_TCMDC: Inhibition of Plasmodium falciparum Dd2 in whole red blood cells, using parasite LDH activity as an index of growth. Test compounds present at 2uM.
The subject of the next assay is HepG2. Put plainly: GSK_TCMDC: Percent inhibition of human HepG2 cell line. Test compounds present at 10uM.

Consider 61 compounds from ChEMBL document CHEMBL1157539, “Thousands of chemical starting points for antimalarial lead identification” (Nature, 2010).

By Inhibition is commonly meant the share of the control response that was lost under treatment.

Turning to `O=C(Nc1ccc(I)cc1)Nc1ccc(Cn2ncc(N3CCCNCC3)c(Cl)c2=O)cc1.O=C(O)C(F)(F)F`, the Inhibition with Plasmodium falciparum [1] is 86%; in the assay with Plasmodium falciparum [2] it was 30%; in the assay on HepG2, 35%.
For `CCNc1cc(C(=O)N[C@@H](Cc2ccccc2)[C@H](O)CNC2CCCC2)cc(N2CCCC2=O)c1`, in that order: 98%, 98% and 8%.
With `CO.Cc1nc(N)nc(N)c1OCc1cccc2c1ccc1ccccc12.Cl`, the Inhibition with Plasmodium falciparum [1] came to 95%; in the assay with Plasmodium falciparum [2], 16%; in the assay with HepG2, 54%.
For `CCOc1cc(C(=O)NC2CC(C)(C)NC(C)(C)C2)ccc1-c1cc2cc(Cl)c(Cl)cc2[nH]1`, in that order: 100%, 46% and 37%.
On to `Cc1cc(Cl)c(S(=O)(=O)NC(C)(C)C)cc1OCC(=O)NC1CCCCC1`, for which the figures for the Inhibition in the assay on Plasmodium falciparum [1], with Plasmodium falciparum [2] and with HepG2 were 93%, 53% and 10%, respectively.
For `O=C(CC1CCCC1)Nc1ccc2c(c1)CCC2`, the Inhibition is given as 93% in the assay on Plasmodium falciparum [1], 0% in the assay on Plasmodium falciparum [2] and 0% with HepG2.
For `COCCOc1ccc(Nc2nccc(-c3c(-c4cccc(NC(=O)c5c(F)cccc5F)c4)nn4ccccc34)n2)cc1F`, the Inhibition was found to be 90% in the assay on Plasmodium falciparum [1], 60% in the assay on Plasmodium falciparum [2] and 62% in the assay with HepG2.
For `O=C(NCCCCCN1CCC(c2c[nH]c3ccccc23)CC1)Nc1ccc(Cl)c(Cl)c1`, in that order: 92%, 0% and 42%.
Take `COc1ccccc1C1CCN(C2CCC(NC(=O)/C=C/c3ccc(OC(F)(F)F)cc3)CC2)CC1` (stereo not drawn): the values for the Inhibition with Plasmodium falciparum [1], in the assay with Plasmodium falciparum [2] and in the assay on HepG2 were 82%, 11% and 65%, respectively.
For `Cl.O=C(Nc1ccc(NC2=NCCN2)cc1)Nc1ccc(NC2=NCCN2)cc1`, in that order: 88%, 72% and 0%.
For `CCC(C)c1ccc(NC(=O)Nc2ccc(Cn3ncc(N4CCCNCC4)c(Cl)c3=O)cc2)cc1.O=C(O)C(F)(F)F` (stereo not drawn), in that order: 83%, 31% and 0%.
For `CN(C)c1ccc(CN2CCC(NC(=O)c3ccc(-c4ccc(N(C)C)cc4)s3)CC2)cc1.O=C(O)C(F)(F)F`, in that order: 93%, 21% and 24%.
For the compound `N=C(N)NC(=O)Nc1cc(Br)c(Cl)c(Br)c1`, the Inhibition in the assay with Plasmodium falciparum [1] came out at 100%; in the assay with Plasmodium falciparum [2] it was 83%; with HepG2, 0%.
For `O=C(O)C(F)(F)F.OC1CCCN(Cc2cccc(-c3ccc(-c4nc5cc(F)ccc5[nH]4)cc3)c2)C1` (stereo not drawn), in that order: 100%, 42% and 16%.
Take `c1ccc(-c2nnc(-c3ccccn3)nc2NC2CCCCC2)cc1`: the Inhibition with Plasmodium falciparum [1] stood at 97%; in the assay on Plasmodium falciparum [2], 80%; in the assay on HepG2, 74%.
For `CN(C)CCNC(=O)N1CCCN(c2ncnc3cc(-c4ccccc4)sc23)CC1.O=C(O)C(F)(F)F`, in that order: 96%, 37% and 5%.
For the compound `COc1ccc(C2SCC(=O)N2CCc2ccc(OC)c(OC)c2)cc1` (stereo not drawn), the Inhibition in the assay on Plasmodium falciparum [1] is reported as 96%; with Plasmodium falciparum [2], 2%; with HepG2, 19%.
Take `CC(C)CNCc1cccc(-c2ccc(CNC3CCN(Cc4ccccc4)CC3)cc2)c1.O=C(O)C(F)(F)F`: the Inhibition was 100% in the assay with Plasmodium falciparum [1], 99% in the assay with Plasmodium falciparum [2] and 44% with HepG2.
For `N#Cc1ccc(CN2CCC(Oc3ccc(NC(=O)c4cccs4)cc3)CC2)cc1.O=C(O)C(F)(F)F`, in that order: 83%, 82% and 10%.
For `O=c1cc(NCCCNC2CCOc3c(Cl)cccc32)[nH]c2ccccc12` (stereo not drawn), in that order: 96%, 27% and 0%.
For `CCNc1cc(C(=O)N[C@@H](Cc2ccccc2)[C@H](O)CNC2(CC)CC2)cc(N2CCCCS2(=O)=O)c1.Cl`, in that order: 97%, 94% and 59%.
`CCc1nc2nc(C)cc(Nc3ccc(F)c(Cl)c3)n2n1`: the results for the Inhibition with Plasmodium falciparum [1], in the assay on Plasmodium falciparum [2] and in the assay on HepG2 were 90%, 77% and 2%, respectively.
For `CC(C)(C)c1ccc(CNC(=O)c2ccc(CNC3CCC(N)CC3)s2)cc1` (stereo not drawn), in that order: 100%, 10% and 41%.
For `COc1ccc(S(=O)(=O)N2CCOCC2)cc1NC(=O)c1cc2ccccc2o1`, in that order: 93%, 0% and 8%.
For `COc1ccc(NC(=O)/C=C/c2cc(Br)ccc2F)cc1OCCN(C(C)C)C(C)C.O=C(O)C(F)(F)F`, in that order: 100%, 14% and 22%.
On to `Br.Cn1c(=N)n(CC(=O)OCc2ccc(OCc3ccccc3)cc2)c2ccccc21`, for which the figures for the Inhibition in the assay with Plasmodium falciparum [1], in the assay on Plasmodium falciparum [2] and in the assay on HepG2 were 100%, 74% and 5%, respectively.
For `Cc1cc(C2CCN(CCCCNC(=O)c3ccc(-c4ccc(C(F)(F)F)cc4)cc3)CC2)c(C)cc1OCCO`, in that order: 99%, 3% and 31%.
For `CC(C(=O)NC1CCN(c2ccnc(Nc3ccc(F)cc3)n2)C1)c1ccc(Cl)cc1` (stereo not drawn), in that order: 95%, 90% and 17%.
For `O=[N+]([O-])c1cccc(NC(=S)N2CCCN(Cc3ccc(C(F)(F)F)cc3)CC2)c1`, in that order: 90%, 49% and 11%.
In the case of `NC1CCN(c2nc(NCCCc3ccc(O)cc3)nc(NCc3ccccc3-c3ccccc3)n2)CC1.O=C(O)C(F)(F)F`, the Inhibition with Plasmodium falciparum [1] turned out to be 100%; in the assay on Plasmodium falciparum [2], 45%; in the assay on HepG2, 11%.
With `CCN(CC)S(=O)(=O)c1ccc(CCOCCCCCNCC(O)c2cc(Cl)c(N)c(Cl)c2)s1.O=C(O)/C=C/C(=O)O` (stereo not drawn), the Inhibition with Plasmodium falciparum [1] is on record as 96%; with Plasmodium falciparum [2], 80%; in the assay on HepG2, 35%.
For `Cc1cc(NCCC(=O)Nc2ccccc2)nc(NCCc2ccccc2)n1.O=C(O)C(F)(F)F`, in that order: 99%, 8% and 0%.
For `COc1cc(F)c2ncc(Cl)c([C@@H](O)CN3CCC(NCc4ccc5c(n4)NC(=O)CO5)CC3)c2c1.Cl`, in that order: 100%, 100% and 12%.
On to `Cl.N[C@@H](CCNC1CCN(c2cccc(C(F)(F)F)c2)CC1)Cc1ccc(F)c(F)c1`, for which the Inhibition in the assay with Plasmodium falciparum [1] came out at 100%; in the assay on Plasmodium falciparum [2] it was 69%; in the assay on HepG2, 100%.
`CCCCN(Cc1cccc(C(F)(F)F)c1Cl)c1ccc(C(O)(C(F)(F)F)C(F)(F)F)cc1.O=C(O)C(F)(F)F`: the values for the Inhibition with Plasmodium falciparum [1], in the assay on Plasmodium falciparum [2] and in the assay on HepG2 were 91%, 55% and 10%, respectively.
For `COc1cccc(CNc2ncc(-c3ccsc3)c(-c3nccs3)n2)c1`, in that order: 89%, 82% and 9%.
Turning to `O=C(O)C(F)(F)F.O=S(=O)(NCCN1CCCC1)c1cccc(-c2ccc(CNCc3ccc(F)cc3)cc2)c1`, the Inhibition in the assay with Plasmodium falciparum [1] is 100%; in the assay on Plasmodium falciparum [2], 41%; with HepG2, 38%.
As to `FC(F)(F)c1cnc(Sc2nnc(-c3ccco3)o2)c(Cl)c1`, the Inhibition with Plasmodium falciparum [1] was determined as 98%; in the assay with Plasmodium falciparum [2] it was 97%; with HepG2 it was 0%.
As to `Cc1c[nH]c2cc(/C=C/C(=O)NC3CCC(CCN4CCc5ccc(C#N)cc5CC4)CC3)ccc12.Cl` (stereo not drawn), the Inhibition came to 95% in the assay with Plasmodium falciparum [1], 59% in the assay on Plasmodium falciparum [2] and 0% in the assay on HepG2.
For `CN1CCN(c2cc(NC(=O)Nc3ccc(-c4ccncc4)c(Cl)c3)ccc2Br)CC1`, in that order: 100%, 99% and 23%.
For `O=C(Nc1cccc(CN2CCCN(Cc3ccc4c(c3)OCO4)CC2)c1)c1ccc2ccccc2c1.O=C(O)C(F)(F)F`, the Inhibition in the assay on Plasmodium falciparum [1] came out at 86%; with Plasmodium falciparum [2], 14%; in the assay on HepG2, 7%.
For `COCCCNc1sc(S(=O)(=O)c2ccccc2)nc1S(=O)(=O)c1ccc(Cl)cc1`, in that order: 95%, 87% and 0%.
Regarding `NC(Cc1cccc(I)c1)C(=O)NCC1CCCO1.O=C(O)C(F)(F)F` (stereo not drawn), the Inhibition came to 98% with Plasmodium falciparum [1], 50% in the assay with Plasmodium falciparum [2] and 52% with HepG2.
For `CCCC(C)Nc1nc(C)cc(N[C@@H](CC(C)C)C(=O)NCCc2ccccc2)n1.O=C(O)C(F)(F)F` (stereo partly drawn), in that order: 96%, 51% and 9%.
For `COc1cc2c(cc1OC)C(C(=O)c1ccccc1)=NCC2.Cl`, in that order: 85%, 62% and 19%.
For `CCOC(=O)c1ccc(COc2ccc(C)nc2)cc1`, in that order: 100%, 0% and 14%.
As for `COc1ccc2nccc([C@@H](O)CN3CCC(NCc4ccc(OC)c(NC(C)=O)c4)CC3)c2c1`, the values for the Inhibition in the assay with Plasmodium falciparum [1], with Plasmodium falciparum [2] and in the assay on HepG2 were 90%, 0% and 0%, respectively.
As to `CCN1CCN(Cc2ccc(-c3ccc(NS(=O)(=O)c4cccc5cccnc45)cc3)cc2)CC1.O=C(O)C(F)(F)F`, the Inhibition in the assay on Plasmodium falciparum [1] is given as 90%; with Plasmodium falciparum [2] it was 42%; in the assay on HepG2, 29%.
For `COc1ccc2nccc([C@@H](O)CN3CCC(NC(=O)/C=C/c4c[nH]c5c(C)cccc45)CC3)c2c1`, in that order: 100%, 88% and 23%.
For `Cl.O=C(Nc1ccc2c(c1)CCN(C1CCC1)CC2)c1ccc(-c2cn3ccccc3n2)cc1`, in that order: 100%, 42% and 13%.
For `CC(=O)Nc1nnc(SCc2c(C)cc(C(C)(C)C)cc2C)s1`, in that order: 98%, 91% and 3%.
`CN(CCN)Cc1ccc(-c2ccc(-c3nc4cc(C(F)(F)F)ccc4[nH]3)s2)cc1.O=C(O)C(F)(F)F`: the Inhibition in the assay with Plasmodium falciparum [1] is listed as 98%; with Plasmodium falciparum [2], 98%; with HepG2, 37%.
For `Nc1ccc(-c2ccc(NC(=O)Nc3ccccc3)cc2)cn1`, the Inhibition in the assay on Plasmodium falciparum [1] was 91%; with Plasmodium falciparum [2], 93%; with HepG2, 0%.
For `Clc1cc(Cl)c2c(c1)C(NCCCNc1nc3ccccc3[nH]1)CCO2` (stereo not drawn), in that order: 100%, 31% and 28%.
For `CCCC(C)Nc1nc(C)cc(N[C@@H](Cc2ccccc2)C(=O)Nc2ccccc2)n1.O=C(O)C(F)(F)F` (stereo partly drawn), in that order: 100%, 67% and 50%.
For `Cc1nnsc1C(=O)Nc1cccc(-c2ccc(-c3nc4cc(F)ccc4[nH]3)cc2)c1`, in that order: 100%, 89% and 51%.
In the case of `Cc1nc(-c2ccc(C#N)cc2)sc1C(=O)NCCCCN1CCC(c2ccc3c(c2OCCO)CCCC3)CC1.Cl`, the Inhibition came out at 99% with Plasmodium falciparum [1], 10% with Plasmodium falciparum [2] and 14% with HepG2.
For `NS(=O)(=O)c1ccc(CNC(=O)c2cnc3c(O)cccc3c2Nc2cccc(NC(=O)c3ccc(Cl)c(Cl)c3)c2)cc1.O=C(O)C(F)(F)F`, the Inhibition with Plasmodium falciparum [1] was determined as 97%; in the assay with Plasmodium falciparum [2], 35%; in the assay on HepG2, 56%.
Take `Cc1cccc2nc(-c3cccc(-c4cccc(NC(=O)Cc5c[nH]cn5)c4)c3)[nH]c12`: the figures for the Inhibition with Plasmodium falciparum [1], in the assay with Plasmodium falciparum [2] and in the assay with HepG2 were 100%, 100% and 32%, respectively.
Turning to `COc1cc2nc(N3CCN(C(=O)c4cccc(I)c4)CC3)nc(N)c2cc1OC`, the Inhibition in the assay with Plasmodium falciparum [1] is on record as 88%; with Plasmodium falciparum [2] it was 26%; with HepG2, 11%.
As for `COC(=O)COc1cc(C(=O)NCCCCN2CCC(c3ccc4c(c3OC)CCCC4)CC2)ccc1-c1ccc(Cl)cc1`, the Inhibition stood at 97% in the assay with Plasmodium falciparum [1], 21% with Plasmodium falciparum [2] and 32% in the assay with HepG2.
